Each structure is given as a SMILES string. In all, about 320,000 compounds went through this assay and about 2,100 (0.66%) were called active. Roughly 53% stayed inconclusive and do not appear here. The call rests on the fitted dose curve; in most records, active means well fitted inhibition curve with a large enough effect in the signal ratio, with a control signal flat (not every such curve was filed as active); inconclusive means small, poorly fitted or top-dose-only effect, or effect the other way, or a change in a side signal; inactive means flat fitted curve, though single readings scatter; the % refers to the signal ratio. The full list was thinned out, with actives kept by preference.
Potency means the concentration at half of the fitted maximal effect.

The assay can be described thus: qHTS Assay for Lipid Storage Modulators in Drosophila S3 Cells.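 On cell number change: cells counted by Cell Tracker Red CMTPX staining in the red channel.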 On lipid storage change, negative = inhibition: on the % scale 0 is the no-effect control and ±100 the full control effect. Particulars: BODIPY lipid droplet fluorescence, 18-24 h, cells fed with added oleic acid; cell number change: measured here: cell count max response; series mostly up to 46.1 µM; lipid storage change, negative = inhibition: at the top concentration. The method in brief:
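Drosophila S3 cells loaded with oleic acid (400 uM, as added) and compounds at several concentrations; lipid droplets imaged by 488-nm laser-scanning cytometry, 500–530 nm intensity and object ratio to cell channel. Percent activity normalized to 20 uM Triacsin C.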
For the compound `COc1ccc(C2CC(O)(c3ccccc3)Oc3cc(OC)cc(OC)c32)cc1` (configuration not stated), the “lipid storage change, negative = inhibition” value is -17.8% (inactive) and the cell number change came to -14.8%. Consider `CC(=O)c1ccc(OC(C)C)c(CC(C(N)=O)C(N)=O)c1`, for which the Potency is 25.9 µM (active). Take `COc1cccc(CNC(=O)COc2cccc3c2OC(C)(C)C3)c1`: the compound was called inactive.

Regarding `COc1ccc(OC)c(Cc2nnc(CCC(=O)NC3CCCCC3)o2)c1`, the “lipid storage change, negative = inhibition” value is -8.81% (inactive) and the cell number change was determined as -6.11%. As to `COc1ccc(NC(=O)c2ccc3c(c2)n(C)c(=O)n3C)cc1`, the call was inactive and the cell number change is -1.07%. For `CCCC[N+](CC#CCO)(CC#Cc1ccccc1)CCCC`, the compound was classed as inactive and the cell number change was 24.4%. Turning to `COC(=O)c1[nH]c2ccc(Cl)cc2c1NC(=O)C1CC1`, the “lipid storage change, negative = inhibition” value is 8.69% (inactive) and the cell number change is 1.77%.

In the case of `CCN1C(=O)/C(=c2\sc3nc(=O)c(Cc4ccccc4)nn3c2=O)c2ccccc21`, the “lipid storage change, negative = inhibition” value was 3.23% (inactive) and the cell number change was 6.19%. With `Cc1nn(CC(=O)NCCc2ccc(Cl)cc2)c(=O)c2cccn12`, the compound was classed as inactive and the cell number change was 14.2%. Regarding `Cc1c(C(=O)O/N=C(\N)c2ccccn2)cccc1[N+](=O)[O-]`, the call was inactive and the cell number change was 7.58%.

As for `COc1nc(OC)nc(N2CCC(C(=O)Nc3cccc4c3CCCC4)CC2)n1`, the “lipid storage change, negative = inhibition” value is 20.9% (inactive) and the cell number change was -6.45%.

As for `CC(C)(C)c1ccc(C(=O)NC2CCN(Cc3ccccc3)CC2)cc1`, the “lipid storage change, negative = inhibition” value is 0.163% (inactive) and the cell number change came out at 5.06%. On to `Cc1cc2c(cc(C(=O)OC(C(=O)NC3CCCCC3)C(C)C)n2C)o1` (configuration not stated), for which the Potency was 1.46 µM (active) and the cell number change came to -21.3%.

Turning to `COc1ccccc1N1CCN(CC(=O)Nc2ccnn2C2CCCC2)CC1`, the call was inactive and the cell number change stood at 1.72%. On to `O=C1CCCN1CCNC(=S)Nc1ccccc1`, for which the “lipid storage change, negative = inhibition” value is 0.534% (inactive) and the cell number change is -13%.

As to `CCOC(=O)c1sc(N2N=C(C)/C(=C\c3ccc(OCC(=O)OC)cc3)C2=O)nc1C`, the “lipid storage change, negative = inhibition” value is -3.19% (inactive) and the cell number change is 0.316%. `FC(F)(F)c1cccc(NC(=S)NCC(c2cccnc2)N2CCOCC2)c1` (configuration not stated): the “lipid storage change, negative = inhibition” value was 9.33% (inactive) and the cell number change is -6.8%. For the compound `Cc1cccc(OCC(=O)Nc2ccc(S(=O)(=O)Nc3cc(C)nc(C)n3)cc2)c1`, the “lipid storage change, negative = inhibition” value was 1.01% (inactive) and the cell number change came to 13.6%.

In the case of `Cc1ccccc1-n1nc2c(c1NC(=O)c1cccs1)CS(=O)(=O)C2`, the result was inactive. Take `COc1ccc2c(=O)c3ccccc3oc2c1`: the “lipid storage change, negative = inhibition” value was -3.99% (inactive) and the cell number change was -11.6%. Taken in the same sequence, the figures for `O=C(CN1C(=O)c2ccccc2C1=O)Nc1ccccc1C(=O)NC1CCCCCC1` were 5.16% (inactive) and 2.31%. For the compound `COc1ccc(CCNC(=O)C(=O)NCC2OCCN2S(=O)(=O)c2cccs2)cc1` (configuration not stated), the call was inactive and the cell number change was found to be 0.232%.

Take `CN(c1ccc(C(=O)Nc2ccccc2C(=O)N2CCOCC2)cc1)S(C)(=O)=O`: the “lipid storage change, negative = inhibition” value was -2.12% (inactive) and the cell number change came to -16%. `CSc1nsc(SCC(=O)Nc2ccc(Cl)c(C(=O)O)c2)n1`: the Potency is 1.46 µM (active) and the cell number change is 6.94%. `CCn1c(=NC(=O)c2ccc(S(=O)(=O)N3CCOCC3)cc2)sc2cccc(OC)c21`: the Potency was 16.4 µM (active) and the cell number change was found to be 4.06%. As for `O=C(C1=C[C@@H](C2CC2)C[C@@H](OCc2ccc(CO)cc2)O1)N1CCOCC1`, the “lipid storage change, negative = inhibition” value is 17.1% (inactive) and the cell number change was -6.29%. For the compound `CC(C)(C)NC(=O)NC12CC3CC(CC(C3)C1)C2`, the “lipid storage change, negative = inhibition” value is 7.75% (inactive) and the cell number change was 0.331%. On to `Cc1ccccc1CN1C[C@@H]2C[C@@H](c3cnc(N4CCOCC4)s3)N3CCC[C@@]23C1=O`, for which the call was inactive and the cell number change is 3.26%.

Take `CN1/C(=C\C(=O)c2cccc([N+](=O)[O-])c2)Sc2ccccc21`: the Potency is 1.84 µM (active) and the cell number change was -22.2%.

Turning to `COc1ccc(NC(=O)CN2CCN(CC(=O)Nc3ccc(F)cc3)CC2)c(OC)c1`, the Potency was 18.4 µM (active) and the cell number change is 21.1%. Consider `CN(c1ccccc1)S(=O)(=O)c1ccc(C(=O)NCc2cccs2)cc1`, for which the compound was called inactive.

Take `COc1ccc(OC)c(CN2CCN(C(=O)c3ccc(S(=O)(=O)Nc4ccccc4F)cc3)CC2)c1`: the Potency is 13 µM (active) and the cell number change is -20.6%.

Consider `O=C1C2C(c3cccc(/C=C/c4ccccc4)c3)CC=CC2C(c2ccc(C(F)(F)F)cc2)N1Cc1ccccc1` (configuration not stated), for which the “lipid storage change, negative = inhibition” value is 9.24% (inactive) and the cell number change is -0.28%. With `COc1ccc(NC(=O)c2cccc(N3C(=O)C4C5C=CC(C6CC56)C4C3=O)c2)c(OC)c1` (configuration not stated), the Potency was 5.17 µM (active).

For `NC1=NC(=O)/C(=C/c2cccs2)S1`, the “lipid storage change, negative = inhibition” value is 15.7% (inactive) and the cell number change worked out at -5.63%.

Turning to `O=C(NC1CCCC1)C(c1ccncc1)N(C(=O)Cc1cccs1)c1ccc(F)cc1` (configuration not stated), the Potency was 29.1 µM (active) and the cell number change amounted to 3.33%. With `Cc1ccc(OCc2nc(C#N)c(N3CCCCC3)o2)cc1`, the “lipid storage change, negative = inhibition” value is 11.6% (inactive) and the cell number change turned out to be 15.9%. In the case of `O=C1c2cc3ccccc3c(-c3ccccc3)c2C(=O)N1c1ccccn1`, the Potency is 23.1 µM (active) and the cell number change was -7.79%. Regarding `O=C(CCC(=O)Nc1ccccc1Cl)NNC(=O)c1ccco1`, the “lipid storage change, negative = inhibition” value was 2.6% (inactive) and the cell number change stood at 11.4%. `CCc1ccc(CN(C)C(=O)c2cc(=O)c3ccccc3o2)cc1`: the compound was called inactive. Consider `OCC[n+]1ccc(/C=C/c2c[nH]c3ccccc23)cc1`, for which the compound was classed as inactive and the cell number change is -1.83%. On to `Cc1ccc(NC(=O)CSc2nnc(CNC(=O)c3ccco3)n2C)cc1`, for which the compound was classed as inactive. For `CCC(C)(C)NC(=O)CN(Cc1cccs1)C(=O)C(=O)Nc1ccc2c(c1)OCCO2`, the “lipid storage change, negative = inhibition” value is -17.7% (inactive) and the cell number change amounted to 3.41%. For `O=c1c(Cc2ccc(Cl)cc2)c(O)ccn1Cc1cccs1`, the “lipid storage change, negative = inhibition” value is -8.38% (inactive) and the cell number change was found to be 1.85%.

In the case of `CCOc1ccc(NS(=O)(=O)c2cc(C(=O)N3CC(C)OC(C)C3)ccc2C)cc1` (configuration not stated), the “lipid storage change, negative = inhibition” value is 17.9% (inactive). As for `O=C(N/N=C/c1ccccc1Cl)c1cccc(F)c1`, the “lipid storage change, negative = inhibition” value was 13.9% (inactive) and the cell number change is 0.333%. As for `O=C(Cn1c(-c2ccccc2)c[n+]2ccsc12)c1ccc(Br)cc1`, the result was inactive. Regarding `COc1ccc(C(C)=O)cc1COC(=O)c1cc(C)oc1C`, the “lipid storage change, negative = inhibition” value was 16.1% (inactive) and the cell number change was -12.2%.

For the origin of these results see PubChem BioAssay AID2685 (National Center for Advancing Translational Sciences (NCATS), 2010).
